Results as given in PubChem BioAssay (Tox21).
Results filed as inconclusive are left out. A call without a number means that no potency is given here. A number with no mark means an inactive call. Active and inactive are the calls of the source. Unless noted, calls come from the whole dose curve; as a rule, active = well fitted curve in the direction sought with a large enough effect in the repeat runs; inconclusive = weak or mixed curves; inactive = no such curve, though single readings can be large; an effect the other way counts as inactive or inconclusive.

What was measured:
[1] = qHTS assay to identify aromatase inhibitors - cell viability counter screen (AID 743084);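 note: cells stimulated with testosterone during compound exposure; nearly all actives have a fitted effect of over 55% in size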; note: potency is the fitted concentration of half-maximal effect
[2] = qHTS assay to identify small molecule that activate the aryl hydrocarbon receptor (AhR) signaling pathway - cell viability counter screen (AID 743086); note: nearly all actives have a fitted effect of over 45% in size; note: potency is the fitted concentration of half-maximal effect
Summary of the method: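 HepG2-AhR-luc (HG2L7.5c1) cells, 4000/well, treated 24 h at 37 C with compound; viability measured as CellTiter-Fluor fluorescence after 30 min in the same wells as the luciferase read.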

[3] = target: Peroxisome proliferator-activated receptor gamma (Homo sapiens) (UniProt P37231); assay: qHTS assay to identify small molecule agonists of the peroxisome proliferator-activated receptor gamma (PPARg) signaling pathway (AID 743094; active = well fitted activation curve with a large enough effect in the signal ratio in the repeat runs, not every such curve was filed as active; the % refers to the signal ratio)
Peroxisome proliferator-activated receptor gamma (Homo sapiens), sequence (P37231 whole entry, looked up): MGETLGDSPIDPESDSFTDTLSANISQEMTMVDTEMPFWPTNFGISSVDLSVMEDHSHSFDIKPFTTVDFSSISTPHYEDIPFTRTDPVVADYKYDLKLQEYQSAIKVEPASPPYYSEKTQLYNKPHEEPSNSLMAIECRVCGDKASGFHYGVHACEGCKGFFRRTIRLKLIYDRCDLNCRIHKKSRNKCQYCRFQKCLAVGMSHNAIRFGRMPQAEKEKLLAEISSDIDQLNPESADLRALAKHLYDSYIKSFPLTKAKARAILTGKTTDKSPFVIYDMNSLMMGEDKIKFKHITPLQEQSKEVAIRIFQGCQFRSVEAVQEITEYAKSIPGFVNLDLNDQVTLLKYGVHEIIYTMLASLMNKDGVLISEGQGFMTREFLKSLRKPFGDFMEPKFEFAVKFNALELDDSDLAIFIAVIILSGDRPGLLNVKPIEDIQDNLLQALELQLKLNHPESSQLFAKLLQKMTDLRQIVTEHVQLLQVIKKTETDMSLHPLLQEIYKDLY
Summary of the method: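 Fluorescence-based beta-lactamase readout in HEK293H PPARg UAS-bla cells after 17 h compound exposure (37C) and 1 h B/G FRET substrate incubation at room temperature.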

[4] = qHTS assay to identify small molecule phospholipidosis (PLD) inducers (AID 1259344; active = well fitted curve in the direction sought with a large enough effect; an effect the other way counts as inactive or inconclusive)
Summary of the method: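 Read-out is LipidTOX Red fluorescence (ex 595/em 615) imaged in HepG2 cells after 24 h compound exposure at 37 C, with Hoechst nuclear counterstain (ex 352/em 461) allowing per-cell normalisation.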

[5] = target: Nuclear receptor subfamily 1 group I member 2 (Homo sapiens) (UniProt O75469); assay: CYP3A4 induction through human pregnane X receptor (PXR) by small molecules, qHTS assay (AID 1346984); note: nearly all actives have a fitted effect of over 40% in size; note: potency is the fitted concentration of half-maximal effect
Summary of the method: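 After 24 h at 37C with compound, DPX-2 cells (HepG2, co-transfected PXR response element and CYP3A4 promoter-luciferase) got 3uM final P450-Glo Luciferin-IPA for 3 h; One-Glo luminescence followed.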

[6] = target: Nuclear receptor subfamily 1 group I member 2 (Homo sapiens) (UniProt O75469); assay: Human pregnane X receptor (PXR) activation by small molecules, qHTS assay (AID 1346985); note: nearly all actives have a fitted effect of over 40% in size; note: potency is the fitted concentration of half-maximal effect
Summary of the method: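 DPX-2 cells (HepG2 co-transfected with a PXR response element and a CYP3A4-promoter luciferase construct) were seeded at 2,000 per well, rested 5 hr at 37C, then exposed to DMSO-dissolved compounds for 24 hr. Activation was read as luciferase luminescence.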

[7] = target: Aryl hydrocarbon receptor (Homo sapiens) (UniProt P35869); assay: qHTS assay to identify small molecule that activate the aryl hydrocarbon receptor (AhR) signaling pathway (AID 743085); note: nearly all actives have a fitted effect of over 15% in size; note: potency is the fitted concentration of half-maximal effect;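 for activation: HG2L7.5c1 human HepG2 liver cells with stably integrated DRE-driven firefly reporter; series mostly up to about 70 µM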
Aryl hydrocarbon receptor (Homo sapiens), sequence (P35869 whole entry, looked up): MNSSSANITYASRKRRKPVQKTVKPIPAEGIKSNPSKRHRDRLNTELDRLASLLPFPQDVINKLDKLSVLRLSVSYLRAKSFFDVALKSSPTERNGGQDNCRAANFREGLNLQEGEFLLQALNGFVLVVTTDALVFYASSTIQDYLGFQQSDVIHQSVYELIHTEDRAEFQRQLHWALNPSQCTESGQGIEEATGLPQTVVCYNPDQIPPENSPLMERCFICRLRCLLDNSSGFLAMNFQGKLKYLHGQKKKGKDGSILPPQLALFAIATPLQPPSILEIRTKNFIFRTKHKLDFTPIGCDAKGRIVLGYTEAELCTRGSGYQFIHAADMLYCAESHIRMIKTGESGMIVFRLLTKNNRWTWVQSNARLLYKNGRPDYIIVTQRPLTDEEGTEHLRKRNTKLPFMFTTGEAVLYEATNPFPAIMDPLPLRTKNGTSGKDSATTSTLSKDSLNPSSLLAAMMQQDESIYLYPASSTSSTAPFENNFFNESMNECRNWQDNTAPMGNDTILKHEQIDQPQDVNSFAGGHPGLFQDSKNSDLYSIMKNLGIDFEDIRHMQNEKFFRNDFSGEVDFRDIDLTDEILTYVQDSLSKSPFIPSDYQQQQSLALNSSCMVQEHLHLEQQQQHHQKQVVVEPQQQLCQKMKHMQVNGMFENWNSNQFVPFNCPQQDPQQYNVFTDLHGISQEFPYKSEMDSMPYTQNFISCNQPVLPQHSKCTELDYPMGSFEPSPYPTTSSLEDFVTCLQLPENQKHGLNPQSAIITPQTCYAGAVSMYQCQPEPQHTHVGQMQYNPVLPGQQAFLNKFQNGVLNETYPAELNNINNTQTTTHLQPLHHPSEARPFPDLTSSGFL
Summary of the method: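 Cell line HG2L7.5c1 (human hepatoma, 20× DRE-luc). Plated, 5 h 37C, compound/DMSO added, 24 h 37C. CellTiter-Fluor 30 min 37C → fluorescence; then ONE-Glo 30 min RT → luminescence.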

In the case of `CCOC(=O)[C@H](CS)NCCN[C@@H](CS)C(=O)OCC`, the Potency [1] is reported as “inactive”, the Potency [2] is reported as “inactive” and the Potency [3] is reported as “inactive”. For the same molecule, the Potency [4] was “inactive”, the Potency [5] was “inactive” and the Potency [6] was “inactive”.
With `C=Cc1c(C)c2cc3nc(cc4[nH]c(cc5nc(cc1[nH]2)C(C)=C5CCC(=O)OC)c(CCC(=O)O)c4C)[C@@]1(C)C3=CC=C(C(=O)OC)[C@H]1C(=O)OC` the Potency [2] was “inactive”, the Potency [3] was “inactive” and the Potency [4] was “inactive”. The Potency [5] was “inactive” and the Potency [6] was “inactive”.
For `NC(=O)C[C@@H](N)C(=O)O`, the Potency [1] was “inactive”, the Potency [7] was “inactive” and the Potency [4] was “inactive”.
For `C=CCNC1=C2C[C@@H](C)C[C@H](OC)[C@H](O)[C@@H](C)/C=C(\C)[C@H](OC(N)=O)[C@@H](OC)/C=C\C=C(/C)C(=O)NC(=CC1=O)C2=O`, the Potency [7] was “inactive”, the Potency [2] was “inactive” and the Potency [4] was “inactive”. For the same molecule, the Potency [5] was “inactive” and the Potency [6] was 6.31 µM (active).
For `CCCCCCCCCCCCCC[n+]1ccc(C)cc1`, the Potency [7] was “inactive”, the Potency [4] was “inactive” and the Potency [5] was “inactive”. For the same molecule, the Potency [6] was “inactive”.
For `CN[C@H]1CCc2cc(OC)c(OC)c(OC)c2-c2ccc(OC)c(=O)cc21`, the Potency [1] was “inactive”, the Potency [3] was “inactive” and the Potency [4] was “inactive”. The Potency [5] was “inactive” and the Potency [6] was 1 µM (active).
For `C#CCC(Cc1cnc2nc(N)nc(N)c2n1)c1ccc(C(=O)N[C@@H](CCC(=O)O)C(=O)O)cc1` (some centres not stated), the Potency [1] was “inactive”, the Potency [7] was “inactive” and the Potency [2] was “inactive”. For the same molecule, the PLD induction [4] was 6.01% [at 0.306 µM].
In the case of `CO[C@@H]1[C@@H](O[C@@H]2O[C@H](C)[C@@H](O[C@H]3C[C@@](C)(O)[C@@H](OC(=O)CC(C)C)[C@H](C)O3)[C@H](N(C)C)[C@H]2O)[C@@H](CC=O)C[C@@H](C)C(=O)/C=C/C2OC2C[C@@H](C)OC(=O)C[C@H]1OC(C)=O` (some centres not stated), the Potency [7] is reported as “inactive”, the Potency [4] is reported as “inactive” and the Potency [5] is reported as “inactive”. The Potency [6] was “inactive”.
With `CC1=C(/C=C/C(C)=C/C=C/C(C)=C/C=C/C=C(C)/C=C/C=C(C)/C=C/C2=C(C)C[C@@H](O)CC2(C)C)C(C)(C)C[C@H](O)C1` the Potency [2] was “inactive”, the Potency [4] was “inactive” and the Potency [5] was “inactive”. The Potency [6] was “inactive”.
In the case of `CCCC(=O)Nc1ncnc2c1ncn2[C@@H]1O[C@@H]2COP(=O)(O)O[C@H]2[C@H]1OC(=O)CCC`, the Potency [1] is reported as “inactive”, the Potency [7] is reported as “inactive” and the Potency [2] is reported as “inactive”. The Potency [4] was “inactive”.
For `CC(=O)O[C@H]1C[C@@]2(C)[C@@H](C[C@@H](O)[C@H]3[C@@]4(C)CC[C@@H](O)[C@@H](C)[C@@H]4CC[C@@]32C)/C1=C(\CCC=C(C)C)C(=O)O`, the Potency [1] was “inactive”, the Potency [7] was “inactive” and the Potency [2] was “inactive”. For the same molecule, the Potency [3] was “inactive”, the Potency [4] was “inactive” and the Potency [6] was “inactive”.
With `CC1(C)C(\C=C/C=C\C=C/C=C2/N(CCCCS(=O)(=O)O)c3ccc4ccccc4c3C2(C)C)=[N+](CCCCS(=O)(=O)[O-])c2ccc3ccccc3c21` the Potency [3] was “inactive”, the Potency [4] was “inactive” and the Potency [5] was “inactive”. The Potency [6] was “inactive”.
For `CO[C@H]1C=CO[C@@]2(C)Oc3c(C)c(O)c4c(O)c(c(/C=N/N5CCN(C6CCCC6)CC5)c(O)c4c3C2=O)NC(=O)/C(C)=C\C=C[C@H](C)[C@H](O)[C@@H](C)[C@@H](O)[C@@H](C)[C@H](OC(C)=O)[C@@H]1C`, the Potency [1] was 23.7 µM (active), the Potency [7] was “inactive” and the Potency [2] was 26.6 µM (active). The Potency [4] was “inactive”.
In the case of `COc1cc2c(cc1OC)CC(=O)N(CCCN(C)C[C@H]1Cc3cc(OC)c(OC)cc31)CC2`, the Potency [1] is reported as “inactive”, the Potency [7] is reported as “inactive” and the Potency [2] is reported as “inactive”. The Potency [3] was “inactive”, the Potency [4] was “inactive” and the Potency [5] was “inactive”.
In the case of `CCCOc1ccc2nc(NC(=O)OC)sc2c1`, the Potency [1] is reported as “inactive”, the Potency [7] is reported as 4.22 µM (active) and the Potency [2] is reported as “inactive”. The Potency [3] was “inactive”, the Potency [4] was “inactive” and the Potency [5] was “inactive”.
With `Cc1cc(Nc2ccccc2C(=O)O)ccc1Cl` the Potency [1] was “inactive”, the Potency [7] was 26.6 µM (active) and the Potency [4] was “inactive”.
With `[O]=[Bi][O]C(=O)[O][Bi]=[O]` the Potency [1] was “inactive”, the Potency [2] was “inactive” and the Potency [3] was “inactive”. For the same molecule, the Potency [4] was “inactive”, the Potency [5] was “inactive” and the Potency [6] was “inactive”.
In the case of `CCC(C)C(C(=O)OCC[N+](C)(CC)CC)c1ccccc1` (configuration not stated), the Potency [1] is reported as “inactive”, the Potency [7] is reported as “inactive” and the Potency [2] is reported as “inactive”. The Potency [4] was “inactive”.
In the case of `CC1(C)S[C@@H]2[C@H](NC(=O)[C@H](N)c3ccccc3)C(=O)N2[C@H]1C(=O)OCOC(=O)[C@@H]1N2C(=O)C[C@H]2S(=O)(=O)C1(C)C`, the Potency [1] is reported as “inactive”, the Potency [7] is reported as “inactive” and the Potency [2] is reported as “inactive”. For the same molecule, the Potency [4] was “inactive”.
For `O=C(O)c1cc(O)c2c(c1)[O][Bi][O]2`, the Potency [1] was “inactive”, the Potency [2] was “inactive” and the Potency [3] was “inactive”. For the same molecule, the Potency [4] was “inactive”, the Potency [5] was “inactive” and the Potency [6] was “inactive”.
With `O=C(CCCCCCCCCCCCC1CCCC1)Nc1ccc(S(=O)(=O)c2ccc(NC(=O)CCCCCCCCCCCCC3CCCC3)cc2)cc1` the Potency [1] was “inactive”, the Potency [2] was “inactive” and the Potency [3] was “inactive”. For the same molecule, the Potency [4] was “inactive”, the Potency [5] was “inactive” and the Potency [6] was “inactive”.
With `CC(C)N=c1cc2n(-c3ccc(Cl)cc3)c3ccccc3nc-2cc1Nc1ccc(Cl)cc1` the Potency [7] was “inactive”, the Potency [2] was “inactive” and the Potency [3] was “inactive”. For the same molecule, the Potency [4] was “inactive”, the Potency [5] was “inactive” and the Potency [6] was “inactive”.
With `O=C(c1cc2ccccc2o1)N1CCN(Cc2ccccc2)CC1` the Potency [1] was “inactive”, the Potency [2] was “inactive” and the Potency [3] was “inactive”. The Potency [4] was “inactive”, the Potency [5] was “inactive” and the Potency [6] was “inactive”.
In the case of `CCN(CC)c1ccc(C(=C2C=CC(=[N+](CC)CC)C=C2)c2ccccc2)cc1`, the Potency [1] is reported as 7.5 µM (active), the Potency [7] is reported as “inactive” and the Potency [2] is reported as 5.96 µM (active). For the same molecule, the Potency [4] was “inactive”.
In the case of `CC(NNC(=O)c1ccccc1)c1ccccc1` (configuration not stated), the Potency [1] is reported as “inactive”, the Potency [7] is reported as 11.9 µM (active) and the Potency [2] is reported as “inactive”. The Potency [3] was “inactive”, the Potency [4] was “inactive” and the Potency [5] was “inactive”.
For `CCN(CC)CCC(=O)N1c2ccccc2Sc2ccc(Cl)cc21`, the Potency [1] was “inactive”, the Potency [7] was “inactive” and the Potency [3] was “inactive”. For the same molecule, the Potency [4] was “inactive”, the Potency [5] was 14.1 µM (active) and the Potency [6] was 14.1 µM (active).
